In PubChem BioAssay (EPA / NIEHS):
Where “and” joins values, the source holds several entries; their conditions need not be identical. Equal values may be shown once. Inconclusive results are not listed. A structure can be active in one record and inactive in another. Calls of active or inactive are those of the source. How the source made its calls, unless noted: active means hit-call score of the fitted dose curve at least 0.9, where 1 is the maximum; inconclusive means response in the unintended direction; inactive means score below 0.9.

Assays:
[1] = target: human Norepinephrine Transporter (NET), SLC6A2 (gene 6530) (UniProt P23975); assay: NVS_TR_hNET: NovaScreen (NVS) Transporter Assay for human Norepinephrine Transporter (NET) (AID 2283377);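 further: cell-free membrane protein extracted from CHO cells expressing human NET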;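 on AC50: displacement of radioligand from human NET seen as loss of scintillation signal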
Procedure, shortened: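 CHO cell extracts expressing the transporter; tritiated or iodinated tracer displaced competitively; filtration plus scintillation readout at 1 h. Single-point duplicates at 25 uM, concentration series for follow-up; activity = signal drop relative to DMSO.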

[2] = CEETOX_H295R_11DCORT: CeeTox H295R High-throughput Steroidogenesis Assay for 11-Deoxycortisol (11DCORT) (AID 2283432; active means hit-call score of the fitted dose curve at least 0.9, where 1 is the maximum; inactive means score below 0.9;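 on AC50: 11-deoxycortisol secreted into the medium measured by LC-MS/MS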); details: actives raise or lower the signal
Procedure, shortened: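 Steroidogenesis in human H295R cells: 48 h chemical exposure after forskolin priming, 11-deoxycortisol measured by LC-MS/MS.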

[3] = CEETOX_H295R_OHPREG: CeeTox H295R High-throughput Steroidogenesis Assay for OH-Pregnenolone (OHPREG) (AID 2283434; active means hit-call score of the fitted dose curve at least 0.9, where 1 is the maximum; inactive means score below 0.9); details: actives raise or lower the signal
Procedure, shortened: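 H295R, 10 uM forskolin pre-stim 48 h; test chemical 48 h, 0.1% DMSO final. MTBE extraction, reverse-phase C18 HPLC-ESI+ MS/MS of medium. Gain/loss vs DMSO; viability by MTT in same wells.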

[4] = CEETOX_H295R_OHPROG: CeeTox H295R High-throughput Steroidogenesis Assay for OH-Progesterone (OHPROG) (AID 2283435; active means hit-call score of the fitted dose curve at least 0.9, where 1 is the maximum; inactive means score below 0.9;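 on AC50: 17alpha-hydroxyprogesterone secreted into medium measured by HPLC-MS/MS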); details: actives raise or lower the signal
Procedure, shortened: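 Medium steroid levels read by LC-MS/MS after 48 h chemical treatment (0.1% DMSO) of human adrenal H295R cells that had been forskolin-primed (10 uM, 48 h). Gain or loss fitted against DMSO; MTT cytotoxicity checked per well.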

[5] = CEETOX_H295R_CORTIC: CeeTox H295R High-throughput Steroidogenesis Assay for Corticosterone (CORTIC) (AID 2283437; active means hit-call score of the fitted dose curve at least 0.9, where 1 is the maximum; inactive means score below 0.9;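 further: corticosterone secreted into medium quantified by mass spectrometry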); details: actives raise or lower the signal
Procedure, shortened: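 48 h forskolin (10 uM) prestim, then 48 h chemical exposure, final DMSO 0.1%. Readout: corticosterone in medium by LC-MS/MS after MTBE extraction. Gain/loss fit vs DMSO; MTT viability in same wells.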

[6] = CEETOX_H295R_CORTISOL: CeeTox H295R High-throughput Steroidogenesis Assay for Cortisol (AID 2283438; active means hit-call score of the fitted dose curve at least 0.9, where 1 is the maximum; inactive means score below 0.9;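 further: cortisol secreted into medium quantified by LC-MS/MS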); details: actives raise or lower the signal
Procedure, shortened: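 Cortisol measured by HPLC-MS/MS after MTBE extraction of medium from H295R cells exposed 48 h to chemical (0.1% DMSO), following 48 h prestimulation with 10 uM forskolin. Viability assessed by MTT in the same wells.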

[7] = CEETOX_H295R_ESTRADIOL: CeeTox H295R High-throughput Steroidogenesis Assay for Estradiol (AID 2283440; active means hit-call score of the fitted dose curve at least 0.9, where 1 is the maximum; inactive means score below 0.9;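 further: estradiol secreted into medium quantified by LC-MS/MS after dansyl derivatisation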); details: actives raise or lower the signal
Procedure, shortened: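 H295R cells pre-stimulated 48 h with 10 uM forskolin, then exposed 48 h to chemical in 0.1% DMSO. Medium estradiol quantified by MTBE extraction, dansyl derivatisation and HPLC-MS/MS; bidirectional fit versus DMSO; MTT viability required >/=70%.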

[8] = target: Norway rat Vesicular Monoamine Transporter (VMAT2), neurotransmitter transporter, Slc18a2 (gene 25549) (UniProt Q01827); assay: NVS_TR_rVMAT2: NovaScreen (NVS) Transporter Assay for Norway rat Vesicular Monoamine Transporter (VMAT2), neurotransmitter transporter (AID 2283376);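 further: actives lower the bound radioligand signal below the DMSO level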
Procedure, shortened: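 Filter-based scintillation counting of radioligand bound to rat forebrain-derived VMAT2 protein, cell-free, 1 h post-dose. Signal loss relative to DMSO control scored; single-concentration duplicate screen (25 uM) followed by concentration-response testing of actives.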

[9] = target: Estrogen receptor beta (Homo sapiens) (UniProt Q92731); assay: OT_ER_ERbERb_1440: Odyssey Thera (OT) 24-hour HEK293T Protein-Complementation Assay for Estrogen Receptor-beta/-beta Homodimer (AID 2283380);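 further: scored as signal increase over DMSO baseline for both agonists and antagonists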
Procedure, shortened: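 HEK293T cells stably expressing ER beta LBD (aa 310-547) homodimer fragment-complementation reporter, dosed 24 h. Cells formaldehyde-fixed, Draq5-stained; gain in nuclear (agonist) or nuclear plus cytoplasmic (antagonist) fluorescence versus DMSO read by laser scanning cytometry.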

[10] = target: Bile acid receptor (Homo sapiens) (UniProt Q96RI1); assay: OT_FXR_FXRSRC1_0480: Odyssey Thera (OT) 8-hour HEK293T Protein-Complementation Assay for Farnesoid X receptor/SRC-1 Co-activator (AID 2283383)
Procedure, shortened: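 Binding of FXR to coactivator SRC-1 was read as fluorescence from a reconstituted split reporter in HEK293T cells, 8 h after chemical addition. Only increases in signal versus DMSO were fit.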

[11] = target: Retinoic acid receptor RXR-alpha (Homo sapiens) (UniProt P19793); assay: OT_NURR1_NURR1RXRa_0480: Odyssey Thera (OT) 8-hour HEK293T Protein Complementation Assay for Nurr1/retinoid X receptor (RXR) (AID 2283385)
Procedure, shortened: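 Interaction of Nurr1 with RXRα read as reconstituted reporter fluorescence in a HEK293T fragment-complementation system, 8 h post-treatment; increase over DMSO baseline analysed.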

[12] = target: Retinoic acid receptor RXR-alpha (Homo sapiens) (UniProt P19793); assay: OT_NURR1_NURR1RXRa_1440: Odyssey Thera (OT) 24-hour HEK293T Protein Complementation Assay for Nurr1/retinoid X receptor (RXR) (AID 2283386)
Procedure, shortened: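 Gain in fluorescence, fitted relative to DMSO, reflects Nurr1–RXRα association in HEK293T cells after 24 h dosing. Bait and prey are each linked to a reporter-protein fragment that reassembles on interaction.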

[13] = target: rat Serotonin Transporter (SERT), Slc6a4 (gene 25553) (UniProt P31652); assay: NVS_TR_rSERT: NovaScreen (NVS) Transporter Assay for rat Serotonin Transporter (SERT) (AID 2283375)
Procedure, shortened: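 Rat forebrain membranes; radioligand displacement at SERT read by filter-based scintillation counting, 1 h after dosing. Screened in duplicate at 25 uM, actives then run in concentration series; loss of signal versus DMSO baseline.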

[14] = target: Estrogen receptor (Homo sapiens) (UniProt P03372); assay: OT_ERa_GFPERaERE_0480: Odyssey Thera (OT) 8-hour HeLa Transcription Induction Assay for Estrogen Receptor (AID 2283381; active means hit-call score of the fitted dose curve at least 0.9, where 1 is the maximum; inactive means score below 0.9)
Procedure, shortened: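 Fluorescence microscopy with high-content image analysis measures ERE-driven GFP induction in HeLa cells at 8 h post-dose. Increases fitted against DMSO baseline.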

[15] = target: Estrogen receptor (Homo sapiens) (UniProt P03372); assay: OT_ERa_GFPERaERE_0120: Odyssey Thera (OT) 2-hour HeLa Transcription Induction Assay for Estrogen Receptor (AID 2283382)
Procedure, shortened: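 Fluorescence-microscopy images of the GFP-ERα/ERE reporter, scored by high-content image algorithms, give the readout. HeLa exposure lasted 2 h, and only signal increase over DMSO was fitted.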

[16] = target: Bile acid receptor (Homo sapiens) (UniProt Q96RI1); assay: OT_FXR_FXRSRC1_1440: Odyssey Thera (OT) 24-hour HEK293T Protein-Complementation Assay for Farnesoid X receptor/SRC-1 Co-activator (AID 2283384)
Procedure, shortened: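 Protein-fragment complementation: FXR and SRC-1 fused to reporter fragments that reassemble on interaction, read by fluorescence intensity. Human HEK293T cells measured 24 h post-dose; positive-direction fit versus DMSO.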

[17] = target: Peroxisome proliferator-activated receptor gamma (Homo sapiens) (UniProt P37231); assay: OT_PPARg_PPARgSRC1_0480: Odyssey Thera (OT) 8-hour Protein-Complementation Assay for Peroxisome Proliferator-activated Receptor Gamma / SRC-1 Co-activator (AID 2283387)
Procedure, shortened: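 Split-YFP (IFP1/IFP2) PPARg/SRC-1 reporter, HEK293T, 37 °C, 5% CO2; 8 h compound; formaldehyde fix + Draq5; high-content imaging, N/C ratio, ≥350 cells/image, positive direction vs DMSO.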

[18] = target: Peroxisome proliferator-activated receptor gamma (Homo sapiens) (UniProt P37231); assay: OT_PPARg_PPARgSRC1_1440: Odyssey Thera (OT) 24-hour Protein-Complementation Assay for Peroxisome Proliferator-activated Receptor Gamma/ SRC-1 Co-activator (AID 2283388)
Procedure, shortened: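 HEK293T transiently transfected with PPARg/SRC-1 split-Venus YFP fusions 48 h before dosing, then treated 24 h at 37C. Fixed cells imaged; nuclear/cytoplasmic 488 nm fluorescence ratio, gain of signal versus DMSO.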

[19] = target: mouse Estrogen Receptor alpha (Era), Esr1 (gene 13982) (UniProt P19785); assay: NVS_NR_mERa: NovaScreen (NVS) Nuclear Receptor Binding Assay for mouse Estrogen Receptor alpha (Era) (AID 2283378);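 further: hit means loss of bound radioligand signal relative to DMSO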
Procedure, shortened: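 Cell-free radioligand competitive displacement binding, read by filter-based scintillation counting 18 h after dosing. Primary screen run in duplicate at 25 uM, actives retested in concentration series; loss of signal versus DMSO.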

[20] = CEETOX_H295R_ANDR: CeeTox H295R High-throughput Steroidogenesis Assay for Androstenedione (ANDR) (AID 2283436; active means hit-call score of the fitted dose curve at least 0.9, where 1 is the maximum; inactive means score below 0.9;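 further: human H295R adrenal cells exposed for 48 h with androstenedione measured in medium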); details: actives raise or lower the signal
Procedure, shortened: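 48 h chemical exposure, H295R cells, DMEM/F12 + ITS+ and Nu-Serum. Medium androstenedione: MTBE extraction, C18 reverse-phase HPLC, ESI+ MS/MS. Fit bidirectional vs DMSO; MTT viability in same wells.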

Measured: AC50

Norway rat Vesicular Monoamine Transporter (VMAT2), neurotransmitter transporter, Slc18a2 (gene 25549), sequence (Q01827 whole entry, looked up): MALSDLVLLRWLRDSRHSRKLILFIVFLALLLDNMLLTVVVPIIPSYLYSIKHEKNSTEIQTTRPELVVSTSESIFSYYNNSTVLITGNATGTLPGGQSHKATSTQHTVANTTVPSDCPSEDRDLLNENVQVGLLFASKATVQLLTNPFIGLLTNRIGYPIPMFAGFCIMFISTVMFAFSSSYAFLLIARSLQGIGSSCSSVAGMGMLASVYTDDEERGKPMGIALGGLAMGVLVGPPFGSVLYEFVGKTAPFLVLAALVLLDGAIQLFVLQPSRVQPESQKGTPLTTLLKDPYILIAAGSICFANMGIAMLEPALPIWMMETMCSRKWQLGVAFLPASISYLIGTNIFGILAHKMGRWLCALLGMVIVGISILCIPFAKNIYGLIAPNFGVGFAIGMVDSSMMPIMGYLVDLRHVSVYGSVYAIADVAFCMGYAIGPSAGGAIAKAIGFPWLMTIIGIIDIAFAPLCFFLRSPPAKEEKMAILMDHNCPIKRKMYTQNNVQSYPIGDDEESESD
Peroxisome proliferator-activated receptor gamma (Homo sapiens), sequence (P37231 whole entry, looked up, the tested form may be a part): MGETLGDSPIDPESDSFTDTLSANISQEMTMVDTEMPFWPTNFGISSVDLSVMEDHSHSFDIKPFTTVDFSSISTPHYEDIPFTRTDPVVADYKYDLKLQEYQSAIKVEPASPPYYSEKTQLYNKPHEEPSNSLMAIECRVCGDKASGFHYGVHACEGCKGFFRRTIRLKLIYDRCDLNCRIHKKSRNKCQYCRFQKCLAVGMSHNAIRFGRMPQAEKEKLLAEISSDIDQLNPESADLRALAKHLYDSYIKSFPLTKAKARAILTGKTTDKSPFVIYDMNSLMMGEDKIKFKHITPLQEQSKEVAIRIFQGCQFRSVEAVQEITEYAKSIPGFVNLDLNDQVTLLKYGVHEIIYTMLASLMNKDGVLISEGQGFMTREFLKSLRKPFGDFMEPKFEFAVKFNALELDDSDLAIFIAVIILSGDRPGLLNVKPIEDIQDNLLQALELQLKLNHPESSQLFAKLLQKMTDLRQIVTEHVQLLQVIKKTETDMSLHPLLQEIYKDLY
Bile acid receptor (Homo sapiens), sequence (Q96RI1 whole entry, looked up, the tested form may be a part): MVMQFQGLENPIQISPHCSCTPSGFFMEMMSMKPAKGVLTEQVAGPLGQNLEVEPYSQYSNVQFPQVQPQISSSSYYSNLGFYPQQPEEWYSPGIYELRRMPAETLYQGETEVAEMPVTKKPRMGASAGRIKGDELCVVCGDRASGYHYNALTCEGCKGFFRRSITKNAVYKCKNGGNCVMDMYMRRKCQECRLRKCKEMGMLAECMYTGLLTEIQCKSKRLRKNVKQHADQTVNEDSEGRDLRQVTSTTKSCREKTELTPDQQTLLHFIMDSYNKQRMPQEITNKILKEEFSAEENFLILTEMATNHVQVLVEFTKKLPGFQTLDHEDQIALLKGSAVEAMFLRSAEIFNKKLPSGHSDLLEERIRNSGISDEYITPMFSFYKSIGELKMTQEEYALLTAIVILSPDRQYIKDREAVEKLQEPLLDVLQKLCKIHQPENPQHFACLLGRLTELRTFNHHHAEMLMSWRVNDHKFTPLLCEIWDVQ
Retinoic acid receptor RXR-alpha (Homo sapiens), sequence (P19793 whole entry, looked up, the tested form may be a part): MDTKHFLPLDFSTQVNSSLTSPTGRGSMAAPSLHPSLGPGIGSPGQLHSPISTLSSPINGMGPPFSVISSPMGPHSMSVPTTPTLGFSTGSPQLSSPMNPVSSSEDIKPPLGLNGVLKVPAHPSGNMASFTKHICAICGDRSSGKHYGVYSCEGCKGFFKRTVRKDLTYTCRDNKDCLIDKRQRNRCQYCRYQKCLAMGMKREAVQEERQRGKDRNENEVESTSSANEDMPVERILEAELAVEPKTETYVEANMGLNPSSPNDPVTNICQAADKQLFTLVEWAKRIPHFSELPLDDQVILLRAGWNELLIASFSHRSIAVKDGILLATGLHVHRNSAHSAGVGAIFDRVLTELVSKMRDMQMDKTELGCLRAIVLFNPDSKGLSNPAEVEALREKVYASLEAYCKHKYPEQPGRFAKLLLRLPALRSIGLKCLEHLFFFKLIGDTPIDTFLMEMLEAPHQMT
mouse Estrogen Receptor alpha (Era), Esr1 (gene 13982), sequence (P19785 whole entry, looked up): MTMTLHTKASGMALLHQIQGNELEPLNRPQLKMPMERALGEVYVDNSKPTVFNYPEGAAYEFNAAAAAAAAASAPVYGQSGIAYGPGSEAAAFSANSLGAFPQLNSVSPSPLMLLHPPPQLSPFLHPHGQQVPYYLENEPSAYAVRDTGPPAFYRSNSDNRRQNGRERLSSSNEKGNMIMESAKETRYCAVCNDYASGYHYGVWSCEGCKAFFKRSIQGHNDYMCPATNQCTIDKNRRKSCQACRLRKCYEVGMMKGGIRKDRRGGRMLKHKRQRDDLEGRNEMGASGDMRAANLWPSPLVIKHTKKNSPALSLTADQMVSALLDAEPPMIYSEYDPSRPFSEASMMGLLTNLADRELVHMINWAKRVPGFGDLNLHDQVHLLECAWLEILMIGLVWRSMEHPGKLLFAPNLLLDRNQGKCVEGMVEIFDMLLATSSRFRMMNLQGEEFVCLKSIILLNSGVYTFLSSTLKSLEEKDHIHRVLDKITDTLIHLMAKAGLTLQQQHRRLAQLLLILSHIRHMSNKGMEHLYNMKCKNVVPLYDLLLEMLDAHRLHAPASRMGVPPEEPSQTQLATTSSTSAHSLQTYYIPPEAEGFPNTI
Estrogen receptor (Homo sapiens), sequence (P03372 whole entry, looked up): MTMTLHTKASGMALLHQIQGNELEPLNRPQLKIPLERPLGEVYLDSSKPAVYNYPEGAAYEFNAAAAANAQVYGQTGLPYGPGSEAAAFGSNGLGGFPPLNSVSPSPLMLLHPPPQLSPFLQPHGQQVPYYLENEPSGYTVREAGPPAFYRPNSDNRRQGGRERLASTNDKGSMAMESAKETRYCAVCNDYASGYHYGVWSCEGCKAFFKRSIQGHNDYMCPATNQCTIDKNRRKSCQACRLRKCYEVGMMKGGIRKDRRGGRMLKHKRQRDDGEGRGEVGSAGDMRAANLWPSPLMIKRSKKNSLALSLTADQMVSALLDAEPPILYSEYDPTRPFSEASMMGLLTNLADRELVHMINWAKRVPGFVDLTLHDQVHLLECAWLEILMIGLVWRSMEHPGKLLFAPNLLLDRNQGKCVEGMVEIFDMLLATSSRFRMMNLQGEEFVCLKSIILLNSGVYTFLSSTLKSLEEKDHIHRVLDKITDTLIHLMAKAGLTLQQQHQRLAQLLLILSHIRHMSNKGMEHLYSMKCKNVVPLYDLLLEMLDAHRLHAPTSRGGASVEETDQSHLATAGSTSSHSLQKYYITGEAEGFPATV
rat Serotonin Transporter (SERT), Slc6a4 (gene 25553), sequence (P31652 whole entry, looked up): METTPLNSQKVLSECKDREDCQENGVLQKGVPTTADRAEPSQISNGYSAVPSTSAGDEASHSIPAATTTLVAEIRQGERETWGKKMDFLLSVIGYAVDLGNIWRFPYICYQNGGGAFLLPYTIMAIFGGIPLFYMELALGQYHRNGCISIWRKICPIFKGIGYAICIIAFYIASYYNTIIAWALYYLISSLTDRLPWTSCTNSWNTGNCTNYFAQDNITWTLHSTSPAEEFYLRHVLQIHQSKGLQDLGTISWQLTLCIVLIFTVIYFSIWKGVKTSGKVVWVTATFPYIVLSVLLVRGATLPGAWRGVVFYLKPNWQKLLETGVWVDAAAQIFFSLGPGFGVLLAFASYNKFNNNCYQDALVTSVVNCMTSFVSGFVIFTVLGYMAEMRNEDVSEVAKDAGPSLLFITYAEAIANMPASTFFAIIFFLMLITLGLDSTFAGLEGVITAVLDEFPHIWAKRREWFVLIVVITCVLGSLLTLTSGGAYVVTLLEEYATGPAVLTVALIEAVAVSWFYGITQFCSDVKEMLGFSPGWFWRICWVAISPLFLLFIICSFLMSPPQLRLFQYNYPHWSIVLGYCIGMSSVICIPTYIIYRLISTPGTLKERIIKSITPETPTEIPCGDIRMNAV
human Norepinephrine Transporter (NET), SLC6A2 (gene 6530), sequence (P23975 whole entry, looked up): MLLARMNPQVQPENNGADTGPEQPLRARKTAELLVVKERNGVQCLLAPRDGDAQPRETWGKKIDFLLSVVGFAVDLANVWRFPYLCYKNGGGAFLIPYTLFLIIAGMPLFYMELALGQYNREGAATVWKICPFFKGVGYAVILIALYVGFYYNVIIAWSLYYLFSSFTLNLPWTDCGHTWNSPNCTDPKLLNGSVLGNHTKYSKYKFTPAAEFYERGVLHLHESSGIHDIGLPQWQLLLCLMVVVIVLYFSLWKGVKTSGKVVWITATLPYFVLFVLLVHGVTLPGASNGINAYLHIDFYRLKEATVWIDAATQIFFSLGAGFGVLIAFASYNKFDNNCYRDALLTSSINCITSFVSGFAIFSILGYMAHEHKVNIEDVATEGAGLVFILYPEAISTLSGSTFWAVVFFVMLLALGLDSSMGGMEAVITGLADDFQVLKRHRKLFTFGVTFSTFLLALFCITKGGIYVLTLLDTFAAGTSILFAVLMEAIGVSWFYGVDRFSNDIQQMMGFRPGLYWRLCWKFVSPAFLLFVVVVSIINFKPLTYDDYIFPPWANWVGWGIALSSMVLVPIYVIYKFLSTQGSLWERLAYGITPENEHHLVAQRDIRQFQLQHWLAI
Estrogen receptor beta (Homo sapiens), sequence (Q92731 whole entry, looked up, the tested form may be a part): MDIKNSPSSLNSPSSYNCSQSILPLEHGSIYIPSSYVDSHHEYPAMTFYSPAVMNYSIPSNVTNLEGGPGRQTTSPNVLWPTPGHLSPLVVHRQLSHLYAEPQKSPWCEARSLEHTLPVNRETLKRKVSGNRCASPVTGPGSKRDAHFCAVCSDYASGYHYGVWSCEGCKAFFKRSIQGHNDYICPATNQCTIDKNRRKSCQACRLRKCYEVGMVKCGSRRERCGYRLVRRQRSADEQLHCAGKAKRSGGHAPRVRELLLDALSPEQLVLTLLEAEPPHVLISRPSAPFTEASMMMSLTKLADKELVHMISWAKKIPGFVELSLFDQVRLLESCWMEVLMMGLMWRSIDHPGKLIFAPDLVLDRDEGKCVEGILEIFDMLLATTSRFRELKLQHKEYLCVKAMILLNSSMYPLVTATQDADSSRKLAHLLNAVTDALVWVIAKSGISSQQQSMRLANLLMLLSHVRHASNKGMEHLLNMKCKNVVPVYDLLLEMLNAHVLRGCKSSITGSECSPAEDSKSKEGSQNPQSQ

Nc1ccc(-c2ccc(N)c(Cl)c2)cc1Cl
inactive: [2] | [3] | [4] | [5] | [6] | [7]
active: [1] 3.04 µM

CCCCC(CC)CO[N+](=O)[O-] (stereo not drawn)
inactive: [8]

COc1cccc(C=O)c1
inactive: [8]

CC(C)(C)CC(C)(C)c1ccc(O)cc1
inactive: [8]
active: [1] 11.7 µM | [9] 1.04 µM and 593 nM and 1.02 µM | [10] 11.2 µM | [11] 11.3 µM and 11.2 µM | [12] 11.2 µM

CCC(=O)C(CC(C)N(C)C)(c1ccccc1)c1ccccc1 (stereo not drawn)
inactive: [9] | [14] | [15] | [10] | [16] | [11] | [12] | [17] | [18]
active: [13] 0.0639 µM | [1] 5.61 µM

CC(=[OH+])/C=C(/C)[O-].CC(=[OH+])/C=C(/C)[O-].CC(=[OH+])/C=C(/C)[O-].[Fe]
inactive: [8]

O=C(O)C(Cl)(Cl)Cl
inactive: [8] | [11] | [12] | [17] | [18]

CCOC(=O)Nc1cccc(OC(=O)Nc2ccccc2)c1
inactive: [19] | [9] | [14] | [15] | [11] | [12] | [17] | [18]
active: [1] 3.25 µM

O=[N+]([O-])c1ccc2c3c(cccc13)CC2
active: [13] 18.2 µM

CCOP(=S)(OCC)SCSP(=S)(OCC)OCC
inactive: [1] | [14] | [11] | [17] | [18] | [5] | [6] | [7]
active: [9] 17.5 µM | [15] 10.9 µM | [2] 18.6 µM | [3] 14.9 µM | [4] 1.73 µM

O=C(Cl)c1ccc(Cl)cc1
inactive: [8] | [1]

O=C(O)C(F)(F)C(F)(F)C(F)(F)C(F)(F)C(F)(F)C(F)(F)C(F)(F)C(F)(F)C(F)(F)C(F)(F)F
inactive: [1] | [9] | [10] | [16] | [11] | [12] | [17] | [18]

CCCCCCCCC(=O)NCc1ccc(O)c(OC)c1
inactive: [8] | [2] | [3] | [4] | [5] | [6] | [7]

O=C(CCl)CCl
inactive: [19]

Oc1c(I)cc(I)cc1I
active: [1] 25 µM

Clc1ccc(COC(Cn2ccnc2)c2ccc(Cl)cc2Cl)cc1 (stereo not drawn)
active: [14] 63.8 µM | [11] 11.2 µM | [12] 11.6 µM
inactive: [19] | [9] | [15] | [17] | [18]

Nc1cccc2ccccc12
active: [1] 14.8 µM

C=C(C)C(=O)[O][Sn]([CH2]CCC)([CH2]CCC)[CH2]CCC
active: [13] 4.15 µM | [8] 4.76 µM | [1] 0.376 µM | [19] 9.68 µM | [15] 0.772 µM | [18] 0.0287 µM
inactive: [9] | [14] | [16] | [17] | [18]

Cc1cc(Cl)ccc1O[C@H](C)C(=O)O
inactive: [1]

CC(=O)[O][Hg][c]1ccccc1
active: [1] 0.212 µM | [14] 4.11 µM | [15] 12 µM | [16] 0.2 µM | [12] 0.266 µM
inactive: [9] | [17] | [18]

NC(=S)Nc1ccccc1
active: [1] 15.4 µM

C=CC(=O)OCCCCCC(C)C
inactive: [19] | [9] | [14] | [15] | [10] | [16] | [17] | [18]

Fc1ccc(C2(Cn3cncn3)OC2c2ccccc2Cl)cc1 (stereo not drawn)
active: [9] 19.2 µM | [16] 18.9 µM | [2] 7.55 µM | [3] 0.645 µM | [4] 2.06 µM | [6] 3.04 µM | [7] 1.5 µM
not listed: [1] | [8] | [13] | [20]
inactive: all other assays above

CC(C)(C)c1cc(O)ccc1O
active: [1] 13.8 µM | [16] 62.2 µM | [11] 69.5 µM
inactive: [14] | [15] | [10] | [11] | [12] | [17] | [18]

COP(=S)(OC)Oc1cc(Cl)c(Cl)cc1Cl
inactive: [1]

COP(=S)(OC)Oc1ccc(S(=O)(=O)N(C)C)cc1
inactive: [8]

CCOP(=S)(OCC)Oc1nc(Cl)c(Cl)cc1Cl
inactive: [19] | [9] | [14] | [15] | [12] | [17] | [18] | [4] | [5] | [7]
active: [10] 35.1 µM | [16] 76.4 µM | [11] 83.4 µM and 71 µM | [12] 85.3 µM | [2] 94.9 µM | [3] 80.5 µM | [20] 60.7 µM | [6] 81.6 µM

Cn1sc(Cl)cc1=O
active: [1] 1.59 µM
inactive: [9] | [14] | [15] | [10] | [16] | [11] | [12] | [17] | [18]
